# PMC11442847
# What was measured:
# Assay in all cases: cross-linking mass spectrometry
# Details in all cases: DSSO, not determined
# ATP1B3 = ATP1B3 (UniProt P54709)
# DIP2B = DIP2B (UniProt Q9P265)
# INPP5F = INPP5F (UniProt Q9Y2H2)
# ITPR2 = ITPR2 (UniProt Q14571)
# NMI = NMI (UniProt Q13287)
# S100A6 = S100A6 (UniProt P06703)
# SLC44A1 = SLC44A1 (UniProt Q8WWI5)
# WAC = WAC (UniProt Q9BTA9)
substance,measurement,setting,value
"PLS3, P13797",cross-linked residues,ATP1B3,K42 - K182
"PLK3, Q9H4B4",cross-linked residues,DIP2B,K217 - K118
"B2M, P61769",cross-linked residues,INPP5F,K39 - K352
"OAS2, P29728",cross-linked residues,ITPR2,K388 - K954
"RNASEH1, O60930",cross-linked residues,NMI,K236 - K156
"TPD52L2, O43399",cross-linked residues,S100A6,K175 - K47
"KNTC1, P50748",cross-linked residues,SLC44A1,K859 - K145
"CENPN, Q96H22",cross-linked residues,WAC,K245 - K175
